{"source": "the supplement of paper PMC12494721", "note": "Counter-ions that a name gives are not always drawn. A number with no mark means an inactive call.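 How the source made its calls: for the amine columns active = adjusted P below 0.05 in both replicates with a change the same way and a mean fold change under 0.8 or over 1.25; inactive = the rest.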", "data": [{"system": "Klebsiella aerogenes DSM 30053", "assay": "fold change of Cadaverine concentration vs plate DMSO controls (fold change (ratio)); higher = more amine produced, active = hit call of the paper (significant change in both replicates, either direction)", "settings": "incubation time: 27 h, anaerobic, 37 °C", "in_short": "(§1)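 Anaerobic mGAM cultures of four gut bacterial strains were grown at 37 °C for 27 h in 80 µL wells, starting at OD 0.1 before 1:1 dilution. Compounds were at 20 µM final (sweeteners 50 µM). Whole cultures were extracted with cold acetonitrile/methanol containing 0.1% formic acid and centrifuged. Amines were quantified by LC–triple-quadrupole MS (dynamic MRM) against external calibration curves and drift-corrected within batch. Each value is the fold change versus plate DMSO controls, averaged over 2 biological replicates.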", "values": [{"smiles": "CC#CCn1c(N2CCC[C@@H](N)C2)nc2c1c(=O)n(Cc1nc(C)c3ccccc3n1)c(=O)n2C", "note": "[Linagliptin] (20 µM)", "fold change of Cadaverine concentration": 0.996}, {"smiles": "CCOc1ccc2c(c1)C(C)=CC(C)(C)N2", "note": "[Ethoxyquin] (20 µM)", "fold change of Cadaverine concentration": 0.986}, {"smiles": "Cn1c(=O)c2c(ncn2C)n(C)c1=O", "note": "[Caffeine] (20 µM)", "fold change of Cadaverine concentration": 0.987}, {"smiles": "C[C@]12CC[C@@H]3c4ccc(O)cc4CC[C@H]3[C@@H]1CC[C@@H]2O", "note": "[Estradiol-17 beta] (20 µM)", "fold change of Cadaverine concentration": 1}, {"smiles": "CC(=O)OCC(=O)[C@@]12OC3(CCCC3)O[C@@H]1C[C@H]1[C@@H]3CCC4=CC(=O)C=C[C@]4(C)[C@@]3(F)[C@@H](O)C[C@@]12C", "note": "[Amcinonide] (20 µM)", "fold change of Cadaverine concentration": 0.997}, {"smiles": "OCCN1CCN(CCCN2c3ccccc3C=Cc3ccccc32)CC1", "note": "[Opipramol dihydrochloride] (20 µM)", "fold change of Cadaverine concentration": 0.98}, {"smiles": "CC(C)[N+](C)(CCOC(=O)C1c2ccccc2Oc2ccccc21)C(C)C", "note": "[Propantheline bromide] (20 µM)", "fold change of Cadaverine concentration": 0.996}, {"smiles": "C[C@H](O)[C@H](O)[C@H]1CNc2[nH]c(N)nc(=O)c2N1", "note": "[Sapropterin dihydrochloride] (20 µM)", "fold change of Cadaverine concentration": 1.01}, {"smiles": "CCN(CC)CCNC(=O)c1cc(S(C)(=O)=O)ccc1OC", "note": "[Tiapride hydrochloride] (20 µM)", "fold change of Cadaverine concentration": 1}, {"smiles": "CNCCCN1c2ccccc2CCc2ccccc21", "note": "[Desipramine hydrochloride] (20 µM)", "fold change of Cadaverine concentration": 0.987}, {"smiles": "COc1ccccc1OCC(O)CN1CCN(CC(=O)Nc2c(C)cccc2C)CC1", "note": "(stereo not drawn) [Ranolazine] (20 µM)", "fold change of Cadaverine concentration": 1.01}, {"smiles": "CC(=O)c1ccc2c(c1)N(CCCN1CCC(CCO)CC1)c1ccccc1S2", "note": "[Piperacetazine] (20 µM)", "fold change of Cadaverine concentration": 0.993}, {"smiles": "Cn1cc(C(=O)Nc2ccc(F)cc2-c2ccc(Cl)c(Cl)c2)c(C(F)F)n1", "note": "(20 µM)", "fold change of Cadaverine concentration": 0.986}, {"smiles": "Nc1nc(=O)[nH]cc1F", "note": "[Flucytosine] (20 µM)", "fold change of Cadaverine concentration": 0.979}, {"smiles": "O=c1oc2cc(O)ccc2s1", "note": "[Tioxolone] (20 µM)", "fold change of Cadaverine concentration": 0.987}, {"smiles": "CCN1C(=O)NC(c2ccccc2)C1=O", "note": "(stereo not drawn) [Ethotoin] (20 µM)", "fold change of Cadaverine concentration": 0.981}, {"smiles": "C=C1/C(=C\\C=C2/CCC[C@]3(C)[C@@H]([C@H](C)/C=C/[C@@H](O)C4CC4)CC[C@@H]23)C[C@@H](O)C[C@@H]1O", "note": "[Calcipotriene] (20 µM)", "fold change of Cadaverine concentration": 1}, {"smiles": "COc1ccc([C@@H]2Sc3ccccc3N(CCN(C)C)C(=O)[C@@H]2OC(C)=O)cc1", "note": "[Diltiazem hydrochloride] (20 µM)", "fold change of Cadaverine concentration": 0.993}, {"smiles": "N#Cc1ccc(C(c2ccc(C#N)cc2)n2cncn2)cc1", "note": "[Letrozole] (20 µM)", "fold change of Cadaverine concentration": 0.992}, {"smiles": "Clc1ccc(CSC(Cn2ccnc2)c2ccc(Cl)cc2Cl)cc1", "note": "(stereo not drawn) [Sulconazole nitrate] (20 µM)", "fold change of Cadaverine concentration": 1.01}, {"smiles": "NC(=O)c1ncn([C@@H]2O[C@H](CO)[C@@H](O)[C@H]2O)n1", "note": "[Ribavirin] (20 µM)", "fold change of Cadaverine concentration": 1.01}, {"smiles": "CC(C)NCC(O)c1cc(O)cc(O)c1", "note": "(stereo not drawn) [Metaproterenol sulfate] (20 µM)", "fold change of Cadaverine concentration": 0.992}, {"smiles": "Cc1ccccc1C(=O)Nc1ccc(C(=O)N2CCCC(O)c3cc(Cl)ccc32)c(C)c1", "note": "(stereo not drawn) [Tolvaptan] (20 µM)", "fold change of Cadaverine concentration": 1}, {"smiles": "CC(C)(C)NC(=O)[C@H]1CC[C@H]2[C@@H]3CC[C@H]4NC(=O)C=C[C@]4(C)[C@H]3CC[C@]12C", "note": "[Finasteride] (20 µM)", "fold change of Cadaverine concentration": 1.01}, {"smiles": "O=c1n(CCCN2CCN(c3cccc(Cl)c3)CC2)nc2ccccn12", "note": "[Trazodone hydrochloride] (20 µM)", "fold change of Cadaverine concentration": 0.99}, {"smiles": "NNc1nncc2ccccc12", "note": "[Hydralazine hydrochloride] (20 µM)", "fold change of Cadaverine concentration": 0.994}, {"smiles": "CN(C/C=C/c1ccccc1)Cc1cccc2ccccc12", "note": "[Naftifine hydrochloride] (20 µM)", "fold change of Cadaverine concentration": 0.99}, {"smiles": "N=c1nc(N2CCCCC2)cc(N)n1O", "note": "[Minoxidil] (20 µM)", "fold change of Cadaverine concentration": 1.01}, {"smiles": "C=CC[C@@H]1/C=C(\\C)C[C@H](C)C[C@H](OC)[C@H]2O[C@@](O)(C(=O)C(=O)N3CCCC[C@H]3C(=O)O[C@H](/C(C)=C/[C@@H]3CC[C@@H](O)[C@H](OC)C3)[C@H](C)[C@@H](O)CC1=O)[C@H](C)C[C@@H]2OC", "note": "[Tacrolimus Monohydrate] (20 µM)", "fold change of Cadaverine concentration": 1.01}]}, {"system": "Ruminococcus gnavus DSM 108212", "assay": "fold change of 2-Phenylethylamine concentration vs plate DMSO controls (fold change (ratio)); higher = more amine produced, active = hit call of the paper (significant change in both replicates, either direction)", "settings": "incubation time: 27 h, anaerobic, 37 °C", "in_short": "as §1", "values": [{"smiles": "CN(C(=O)CN(CCO)CC(=O)N(C)C(C)(C)Cc1ccccc1)C(C)(C)Cc1ccccc1", "note": "[Oxethazaine] (20 µM)", "fold change of 2-Phenylethylamine concentration": "0.728 (active)"}, {"smiles": "CCCCC(CC)CN1C(=O)[C@@H]2[C@H](C1=O)[C@@H]1C=C[C@H]2C1", "note": "(mixture of isomers) (20 µM)", "fold change of 2-Phenylethylamine concentration": 1.06}, {"smiles": "CC(=O)OCC1=C(C(=O)O)N2C(=O)[C@@H](NC(=O)Cc3cccs3)[C@H]2SC1", "note": "[Cephalothin sodium salt] (20 µM)", "fold change of 2-Phenylethylamine concentration": "0.0703 (active)"}, {"smiles": "Cc1cc(CC(=O)O)n(C)c1C(=O)c1ccc(Cl)cc1", "note": "[Zomepirac sodium salt] (20 µM)", "fold change of 2-Phenylethylamine concentration": 0.968}, {"smiles": "CC(CNC1CCCCC1)OC(=O)c1ccccc1", "note": "(stereo not drawn) [Hexylcaine hydrochloride] (20 µM)", "fold change of 2-Phenylethylamine concentration": 1.01}, {"smiles": "CC(C)n1c(/C=C/C(O)CC(O)CC(=O)O)c(-c2ccc(F)cc2)c2ccccc21", "note": "(stereo not drawn) [Fluvastatin sodium salt] (20 µM)", "fold change of 2-Phenylethylamine concentration": 0.984}, {"smiles": "CCCc1cc(=O)[nH]c(=S)[nH]1", "note": "[Propylthiouracil] (20 µM)", "fold change of 2-Phenylethylamine concentration": 1.03}, {"smiles": "CC(=O)Nc1ccc(OCC(O)CNC(C)C)cc1", "note": "(stereo not drawn) [Practolol] (20 µM)", "fold change of 2-Phenylethylamine concentration": 1.02}, {"smiles": "C[C@@H]1O[C@@H](O[C@H]2[C@H](Oc3cc(O)c(C(=O)CCc4ccc(O)cc4)c(O)c3)O[C@H](CO)[C@@H](O)[C@@H]2O)[C@H](O)[C@H](O)[C@H]1O", "note": "[Naringin Dihydrochalcone] (50 µM)", "fold change of 2-Phenylethylamine concentration": 0.966}, {"smiles": "Nc1cc(-c2ccncc2)c[nH]c1=O", "note": "[Amrinone] (20 µM)", "fold change of 2-Phenylethylamine concentration": 0.97}, {"smiles": "CC#CCn1c(N2CCC[C@@H](N)C2)nc2c1c(=O)n(Cc1nc(C)c3ccccc3n1)c(=O)n2C", "note": "[Linagliptin] (20 µM)", "fold change of 2-Phenylethylamine concentration": 0.997}, {"smiles": "CCOc1ccc2c(c1)C(C)=CC(C)(C)N2", "note": "[Ethoxyquin] (20 µM)", "fold change of 2-Phenylethylamine concentration": 0.807}, {"smiles": "Cn1c(=O)c2c(ncn2C)n(C)c1=O", "note": "[Caffeine] (20 µM)", "fold change of 2-Phenylethylamine concentration": 1.06}, {"smiles": "C[C@]12CC[C@@H]3c4ccc(O)cc4CC[C@H]3[C@@H]1CC[C@@H]2O", "note": "[Estradiol-17 beta] (20 µM)", "fold change of 2-Phenylethylamine concentration": 1.04}, {"smiles": "CC(=O)OCC(=O)[C@@]12OC3(CCCC3)O[C@@H]1C[C@H]1[C@@H]3CCC4=CC(=O)C=C[C@]4(C)[C@@]3(F)[C@@H](O)C[C@@]12C", "note": "[Amcinonide] (20 µM)", "fold change of 2-Phenylethylamine concentration": 1.07}, {"smiles": "OCCN1CCN(CCCN2c3ccccc3C=Cc3ccccc32)CC1", "note": "[Opipramol dihydrochloride] (20 µM)", "fold change of 2-Phenylethylamine concentration": 1.02}, {"smiles": "CC(C)[N+](C)(CCOC(=O)C1c2ccccc2Oc2ccccc21)C(C)C", "note": "[Propantheline bromide] (20 µM)", "fold change of 2-Phenylethylamine concentration": 0.963}, {"smiles": "C[C@H](O)[C@H](O)[C@H]1CNc2[nH]c(N)nc(=O)c2N1", "note": "[Sapropterin dihydrochloride] (20 µM)", "fold change of 2-Phenylethylamine concentration": 0.911}, {"smiles": "CCN(CC)CCNC(=O)c1cc(S(C)(=O)=O)ccc1OC", "note": "[Tiapride hydrochloride] (20 µM)", "fold change of 2-Phenylethylamine concentration": 0.956}, {"smiles": "CNCCCN1c2ccccc2CCc2ccccc21", "note": "[Desipramine hydrochloride] (20 µM)", "fold change of 2-Phenylethylamine concentration": 0.934}, {"smiles": "COc1ccccc1OCC(O)CN1CCN(CC(=O)Nc2c(C)cccc2C)CC1", "note": "(stereo not drawn) [Ranolazine] (20 µM)", "fold change of 2-Phenylethylamine concentration": 1.06}, {"smiles": "CC(=O)c1ccc2c(c1)N(CCCN1CCC(CCO)CC1)c1ccccc1S2", "note": "[Piperacetazine] (20 µM)", "fold change of 2-Phenylethylamine concentration": 1.29}, {"smiles": "Cn1cc(C(=O)Nc2ccc(F)cc2-c2ccc(Cl)c(Cl)c2)c(C(F)F)n1", "note": "(20 µM)", "fold change of 2-Phenylethylamine concentration": 0.931}, {"smiles": "Nc1nc(=O)[nH]cc1F", "note": "[Flucytosine] (20 µM)", "fold change of 2-Phenylethylamine concentration": 1.01}, {"smiles": "O=c1oc2cc(O)ccc2s1", "note": "[Tioxolone] (20 µM)", "fold change of 2-Phenylethylamine concentration": 0.959}, {"smiles": "CCN1C(=O)NC(c2ccccc2)C1=O", "note": "(stereo not drawn) [Ethotoin] (20 µM)", "fold change of 2-Phenylethylamine concentration": 0.855}, {"smiles": "C=C1/C(=C\\C=C2/CCC[C@]3(C)[C@@H]([C@H](C)/C=C/[C@@H](O)C4CC4)CC[C@@H]23)C[C@@H](O)C[C@@H]1O", "note": "[Calcipotriene] (20 µM)", "fold change of 2-Phenylethylamine concentration": 0.981}, {"smiles": "COc1ccc([C@@H]2Sc3ccccc3N(CCN(C)C)C(=O)[C@@H]2OC(C)=O)cc1", "note": "[Diltiazem hydrochloride] (20 µM)", "fold change of 2-Phenylethylamine concentration": 0.971}, {"smiles": "N#Cc1ccc(C(c2ccc(C#N)cc2)n2cncn2)cc1", "note": "[Letrozole] (20 µM)", "fold change of 2-Phenylethylamine concentration": 1.02}, {"smiles": "Clc1ccc(CSC(Cn2ccnc2)c2ccc(Cl)cc2Cl)cc1", "note": "(stereo not drawn) [Sulconazole nitrate] (20 µM)", "fold change of 2-Phenylethylamine concentration": "0.667 (active)"}, {"smiles": "NC(=O)c1ncn([C@@H]2O[C@H](CO)[C@@H](O)[C@H]2O)n1", "note": "[Ribavirin] (20 µM)", "fold change of 2-Phenylethylamine concentration": 0.967}, {"smiles": "CC(C)NCC(O)c1cc(O)cc(O)c1", "note": "(stereo not drawn) [Metaproterenol sulfate] (20 µM)", "fold change of 2-Phenylethylamine concentration": 0.938}, {"smiles": "Cc1ccccc1C(=O)Nc1ccc(C(=O)N2CCCC(O)c3cc(Cl)ccc32)c(C)c1", "note": "(stereo not drawn) [Tolvaptan] (20 µM)", "fold change of 2-Phenylethylamine concentration": 0.924}, {"smiles": "CC(C)(C)NC(=O)[C@H]1CC[C@H]2[C@@H]3CC[C@H]4NC(=O)C=C[C@]4(C)[C@H]3CC[C@]12C", "note": "[Finasteride] (20 µM)", "fold change of 2-Phenylethylamine concentration": 1.12}]}]}
